TDP1 cell noCPT = qHTS for Inhibitors of human tyrosyl-DNA phosphodiesterase 1 (TDP1): qHTS in cells in absence of CPT. Potency, µM (doses to about 46.2 µM), usual class: inhibitors. actives 15% (n = 420,000). AID 686978, 2013. DT40 Tdp1-/- hTDP1 cells, no CPT, ATP luminescence, 48 h; further: nearly all actives have a fitted effect of over 55% in size
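A cellular qHTS used chicken DT40 cells lacking endogenous Tdp1 but carrying stably transfected human TDP1. Compounds were applied without camptothecin, and cell growth kinetics were judged by ATP-dependent luminescence after ≥48 hr.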
TDP1 cell CPT = DT40-hTDP1 cell growth loss with CPT; chicken DT40 Tdp1-/-;hTDP1 cells + 20 nM CPT, ATP luminescence, 48 h; Potency, µM (doses to about 46.2 µM), hits mostly inhibitors; actives 12% (n = 420,000); AID 686979; further: nearly all actives have a fitted effect of over 55% in size
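Cell growth measured by CellTiter-Glo luminescence after a minimum 48 h, 37 C compound exposure with 20 nM CPT in Tdp1-knockout DT40 cells stably expressing hTDP1, seeded 400/well; qHTS titration format.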
Six1-Eya2 inh = inhibitors of human Six1/Eya2 interaction; activity change, % (no concentration beside the values); actives 0.56% (n = 360,000); AlphaScreen GST-Six1/His-Eya2 binding, biochemical; hits give low values; Q15475+O00167; in the data active means activity change below about -65%; inconclusive means mostly about -30% to -63%
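AlphaScreen luminescence read after one hour at 37 °C in darkness. Pin-transferred compounds met GST-Six1 and His-Eya2 protein (5X stock 250 nM/500 nM) plus glutathione donor and Ni-chelate acceptor beads (5X, 50 ug/mL).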
CtBP-E1A inh = blocks the CtBP interaction with E1A. activity change, % (test concentration not listed). AlphaScreen GST-E1A/His-CtBP binding, 1536-well; hits give low values. actives 0.49% (n = 340,000); in the data active means activity change below about -65%; inconclusive means mostly about -30% to -63%
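AlphaScreen with 125 nM GST-E1A and 125 nM His-CtBP (5X stocks) in Tris pH 8.0, 300 mM NaCl, BSA, Tween 20, TCEP. Compounds preincubated 2 h at 37 deg C, then glutathione donor/nickel acceptor beads added for 1 h at 37 deg C in dark.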
IL1B secr inh = inhibitors of inflammasome signaling (IL-1 beta secretion). THP-1 LPS/ATP IL-1B secretion, AlphaLISA, 16 h; hits give low values. activity change, % at 57.5 µM. actives 4.7% (n = 360,000); in the data active means activity change below about -50%; inconclusive means mostly about -30% to -49%
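THP-1 cells pretreated 1 hr with compounds (up to 57.5 uM final), then stimulated with LPS (250 ng/mL final) plus ATP (1.25 mM final); secreted IL-1B measured by AlphaLISA after 16 hr, decreased signal indicating inhibition.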
TDP1 inh = blocks human tyrosyl-DNA phosphodiesterase 1; Q9NUW8; recombinant TDP1, AlphaScreen DNA substrate cleavage; Potency, µM (top dose mostly 130 µM), hits mostly inhibitors; actives 0.28% (n = 350,000); AID 485290; further: nearly all actives have a fitted effect of over 40% in size
Target sequence (Q9NUW8 whole entry, looked up): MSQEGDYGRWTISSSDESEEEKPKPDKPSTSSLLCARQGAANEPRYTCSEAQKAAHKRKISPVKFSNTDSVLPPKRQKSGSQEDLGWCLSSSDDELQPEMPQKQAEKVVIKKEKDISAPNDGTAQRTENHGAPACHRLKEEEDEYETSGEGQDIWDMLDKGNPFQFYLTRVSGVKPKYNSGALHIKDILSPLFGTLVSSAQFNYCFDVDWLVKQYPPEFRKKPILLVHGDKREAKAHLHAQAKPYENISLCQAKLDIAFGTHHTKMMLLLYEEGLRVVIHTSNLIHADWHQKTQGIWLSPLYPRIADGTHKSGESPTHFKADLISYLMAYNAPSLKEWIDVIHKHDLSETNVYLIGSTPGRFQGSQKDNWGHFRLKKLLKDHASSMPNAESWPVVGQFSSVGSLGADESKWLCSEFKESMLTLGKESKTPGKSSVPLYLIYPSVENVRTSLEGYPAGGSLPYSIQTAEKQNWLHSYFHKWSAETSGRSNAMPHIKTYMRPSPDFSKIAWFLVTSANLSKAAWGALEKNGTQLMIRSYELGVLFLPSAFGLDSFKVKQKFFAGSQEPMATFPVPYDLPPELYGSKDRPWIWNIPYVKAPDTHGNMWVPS
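Enzyme-compound mixtures sat 15 min at room temperature, followed by a 5 min reaction with 15 nM final substrate and 10 min with AlphaScreen beads. Recombinant human Tdp1 was used at 1 nM final.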
Of the large screens only hits and unclear results are named; the others gave an inactive call. Sampled rows, rich in hits. Any-hit rate of the full collection: about 18%. Unless noted, the call rests on the fitted dose curve; in most records, active means well fitted curve in the direction sought with a large enough effect; inconclusive means small, poorly fitted or top-dose-only effect, or another doubt; inactive means no such curve, though single readings can be large; an effect the other way counts as inactive or inconclusive.

C=CCn1c(=N)n(CC(=O)c2ccc(Cl)cc2)c2ccccc21	TDP1 cell noCPT inconclusive, TDP1 cell CPT 9.2µM, IL1B secr inh -90 (no result: TDP1 inh)
Cc1ccc(NC(=O)CNC(=O)c2sc3ccccc3c2Cl)nc1	none
COc1ccc(CNC(=O)C(C#N)c2nc3ccccc3nc2N2CCCC2)cc1 (stereo not drawn)	TDP1 cell noCPT inconclusive, TDP1 cell CPT inconclusive
Cc1ccc2nc(N(CCCN(C)C)C(=O)c3cc4ccccc4oc3=O)sc2c1	TDP1 cell noCPT inconclusive, IL1B secr inh -51.3
Cc1ccccc1NC(=O)C(=O)NCC1CCCN1S(=O)(=O)c1cccs1 (stereo not drawn)	TDP1 cell noCPT inconclusive
O=C(COc1ccc(Br)cc1)c1ccc2c(c1)CCCC2	TDP1 cell noCPT 23µM, TDP1 cell CPT inconclusive (no result: TDP1 inh)
COc1ccc(OC)c(N2C(=O)CC(NNC(=O)c3ccc4c(c3)OCO4)C2=O)c1 (stereo not drawn)	none
O=C(Nc1ccc2c(c1)OCCO2)c1c(F)c(F)c(F)c(F)c1F	TDP1 cell noCPT inconclusive, TDP1 cell CPT 18.4µM
Cc1cc(NC(=O)/C=C/c2ccccc2Cl)n(-c2nc3ccccc3[nH]2)n1	TDP1 cell noCPT 10µM, TDP1 cell CPT inconclusive
Cc1noc(C)c1C(=O)Nc1nc2ccc(F)cc2s1	none (no result: CtBP-E1A inh)
Cc1ccc(Cn2nnc3c(=O)[nH]c(C4CCN(S(=O)(=O)c5ccccc5F)CC4)nc32)cc1	IL1B secr inh -61
CCCc1cc(=O)[nH]c(SCC(=O)c2c(N)n(C3CC3)c(=O)[nH]c2=O)n1	TDP1 cell CPT inconclusive
CCN(CC)c1ccc(/C=N/NC(=O)c2ccco2)cc1	TDP1 cell noCPT 3.26µM, TDP1 cell CPT inconclusive
O=C(NCc1cccnc1)c1cc(-c2cccs2)on1	TDP1 cell noCPT inconclusive, TDP1 cell CPT 13µM
O=C(CN1CCSC1=NCc1ccccc1)c1ccc(Cl)c(Cl)c1	TDP1 cell noCPT inconclusive, TDP1 cell CPT inconclusive
CCCCC(NC(=O)CCc1c(C)c2cc3c4c(oc3c(C)c2oc1=O)CCCC4)C(=O)O (stereo not drawn)	CtBP-E1A inh inconclusive (no result: TDP1 inh)
COC(=O)C1CCCN1C(=O)COc1ccc(Cl)cc1Br (stereo not drawn)	TDP1 cell noCPT inconclusive, TDP1 cell CPT 18µM
CCN(CC)CCn1nc2c3c(cccc3c1=O)-c1ccccc1-2	TDP1 cell noCPT 0.0164µM, TDP1 cell CPT 0.517µM, IL1B secr inh -98.9
O=C(CCc1ccccc1)Nc1ccnn1C1CCN(C/C=C/c2ccccc2)CC1	TDP1 cell noCPT inconclusive, TDP1 cell CPT inconclusive
CCCCNCCOCCOc1ccc(C)cc1Br	TDP1 cell noCPT 23µM, TDP1 cell CPT 16µM
Oc1ccc(/C=N/N=C/c2ccc(O)c(O)c2)cc1O	TDP1 cell noCPT 18µM, TDP1 cell CPT inconclusive (no result: TDP1 inh)
CCCCCC(=O)Nc1nc(C)c(-c2csc(Nc3cc(OC)ccc3OC)n2)s1	TDP1 cell noCPT 2.91µM, TDP1 cell CPT 4.11µM, CtBP-E1A inh inconclusive

Screens (PubChem)
